# SARS PLP yeast – SARS-CoV PLP inhibition in yeast; AID 485353; Potency, µM (series often up to 32.9 µM), inactives show top-dose activity, positive = growth rescue, usual class: activators; S. cerevisiae expressing SARS-CoV PLpro, growth rescue; hit rate 0.19% among 330,000; calls by dose curve; note: potency is the fitted concentration of half-maximal effect; 0% is about no effect; nearly all actives have a fitted effect of over 55% in size
# CHX counter – affects cycloheximide protein synthesis inhibition readout, counter-screen | cell reporter, cycloheximide protein synthesis inhibition counterscreen | max response, % | hit rate 12% among 300,000; in the data active = max response mostly above about 13%, no sharp cut-off; inactive = mostly below about 14%; note: read at 38.3 µM for the half of the compounds with a filed dose; 0% is about no effect
# Pf growth 96h – inhibits malaria parasite growth, 96 h; P. falciparum luciferase reporter growth, 96 h; Potency, µM (titrated, usually from 28.7 µM), for the others: at the top dose activity change, negative = inhibition, most hits filed as inhibitors; hit rate 6.9% among 320,000; note: potency is the fitted concentration of half-maximal effect; % is set by controls: 0 for no effect and ±100 for the full control effect
#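 Delayed-death screen, second-generation endpoint: infected erythrocytes, 2% hematocrit, 0.05% parasitemia final; 96 hours at 37 C, 5% CO2; luciferase detection reagent; luminescence decrease equals reduced growth.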
# Pf growth 48h – inhibits P. falciparum growth in the first generation, 48 h; Potency, µM (doses to about 28.7 µM), inactives show at the highest dose activity change, negative = inhibition, actives largely listed as inhibitors; P. falciparum luciferase growth in erythrocytes, 48 h; hit rate 5.9% among 310,000; note: potency is the fitted concentration of half-maximal effect; % is set by controls: 0 for no effect and ±100 for the full control effect
#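 Read-out is firefly luciferase luminescence from an integrated reporter in P. falciparum, so falling signal marks reduced parasite growth. Infected erythrocytes were at 2% hematocrit and 0.1% parasitemia (final) in Albumax-supplemented RPMI 1640.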
# Shiga inhibitor – blocks Shiga toxin action in Vero cells; inhibition, % at 38.7 µM; Vero cells, Shiga toxin protein synthesis inhibition reporter; hit rate 9.2% among 290,000; in the data active = inhibition mostly above about 28%, no sharp cut-off; inactive = mostly below about 43%; note: 0% is about no effect
# AMA1 RON2 block – inhibitors of Plasmodium falciparum AMA1-RON2 interaction. AlphaScreen AMA1-biotinylated RON2 peptide binding. hit rate 0.2% among 360,000. Potency, µM (doses to about 58.2 µM), inactives show at the top dose activity change, negative = inhibition, actives largely listed as inhibitors. AID 720542;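 note: potency is the fitted concentration of half-maximal effect; 0% = vehicle wells and -100% = peptide control; nearly all actives have a fitted effect of over 45% in size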
#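 AMA1 (3D7) with his tag at 25 nM final met compounds first, then biotinylated RON2 peptide at 25 nM; detection used donor plus acceptor beads, 10 µg/mL apiece, read by AlphaScreen after 30 min at room temperature.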
# * hit, by the source's call; ? = inconclusive; . = no result given; [ ] = dose if it differs, or a comment. Most compounds without a hit are left out; they make up all but 19% or so of the library. Unless noted, calls come from the whole dose curve; as a rule, active = well fitted curve in the direction sought with a large enough effect; inconclusive = small, poorly fitted or top-dose-only effect, or another doubt; inactive = no such curve, though single readings can be large; an effect the other way counts as inactive or inconclusive.
SMILES,SARS PLP yeast,CHX counter,Pf growth 96h,Pf growth 48h,Shiga inhibitor,AMA1 RON2 block
COc1ccc(C(=O)CN2C(=O)c3ccccc3S2(=O)=O)cc1,-1%,-6,76%,7.4µM*,-22,2%
CCOc1cccc2sc(N(CCCN(C)C)C(=O)c3ccc(S(=O)(=O)N(C)CC4CCCO4)cc3)nc12 (stereo not drawn),3%,-3,?,-13%,-12,-11%
CCOc1ccccc1NC(=S)N1CCN(c2cccc(OC)c2)CC1,3%,1,?,-27%,-8,-12%
CCCC(=O)c1ccc(-c2ccccc2)cc1,-2%,28*,31%,63%,84*,26%
CC1=NN=C(c2ccc(N)cc2)c2cc3c(cc2C1)OCO3,.,.,?,12µM*,.,-7%
Cc1ccc(NC(=O)CN(C)C(=O)COC(=O)CCS(=O)(=O)c2ccc(C)cc2)cc1,-2%,-1,-24%,5%,3,6%
O=C(c1cc(COc2c(F)cccc2F)on1)N1CCN(C2CCCCC2)C(=O)C1,-5%,3,?,?,1,3%
O=C(CC1(c2ccc(Cl)cc2)C2CC3CC(C2)CC1C3)NCCO (stereo not drawn),0%,-2,40%,14%,-27,6%
CC(C)N(C(=O)[C@H]1CC(CC(=O)NCCCn2ccnc2)C(=O)N2CCc3c([nH]c4ccccc34)[C@]12C)C(C)C (stereo partly drawn),4%,.,.,.,.,-2%
OC(c1ccccc1)c1nc(-c2ccccc2)cs1 (stereo not drawn),.,.,.,.,.,5%
COc1cc(/C=C2/C(=O)NN(c3ccc(C)c(Cl)c3)C2=O)cc([N+](=O)[O-])c1O,-2%,-2,-3%,28%,1,0%
Cc1cc(C)nc(NC(=O)Nc2ccc(F)cc2F)n1,4%,13*,92%,36%,17,-6%
O=C(COc1cccc(C(F)(F)F)c1)Nc1ccccc1N1CCCCC1,-9%,.,?,10µM*,.,13%
CC1=C(C(=O)Nc2ccccc2)C(c2ccc(Cl)cc2)n2c(s/c(=C/c3cccc(OCC(=O)O)c3)c2=O)=N1 (stereo not drawn),-4%,1,5%,1.7µM*,-8,-6%
COc1ccccc1NC(=O)CSC1=NC(=O)C(Cc2ccccc2)C(=O)N1 (stereo not drawn),1%,-3,?,0%,-4,-5%
O=C(Nc1cccc(-n2cnnn2)c1)c1ccc(OC(F)(F)F)cc1,16%,-3,-4%,0%,-11,-3%
COC(C(=O)C(O)C(C)O)C1Cc2cc3cc(OC4CC(OC5CC(O)C(O)C(C)O5)C(O)C(C)O4)c(C)c(O)c3c(O)c2C(=O)C1OC1CC(OC2CC(OC3CC(C)(O)C(O)C(C)O3)C(O)C(C)O2)C(O)C(C)O1 (stereo not drawn),.,.,1.9µM*,0.06µM*,.,.
CCOC(=O)c1sc(NC(=O)Nc2ccc(Cl)cc2)cc1C,-31%,46*,?,4.1µM*,67*,-6%
CC(C)(C)c1ccc(C(=O)N2CCC(C(=O)NCC3CCCO3)CC2)cc1 (stereo not drawn),6%,20*,-4%,19%,35,-15%
CCN(C(=O)CSc1nnc(Nc2cccc(C)c2C)s1)C1CCS(=O)(=O)C1 (stereo not drawn),?,-4,-102%,8.3µM*,-7,-8%[11.6 µM]
CCN(CCn1cccn1)C(=O)c1cc(COc2cc(C)ccc2C)on1,-7%,62*,?,-6%,168*,0%
COc1cccc(/C=N/NC(=O)CNC(=O)C(c2ccccc2)c2ccccc2)c1O,1%,38*,?,?,71*,54%
COc1cc(-c2[nH]ncc2CN(C)Cc2nonc2C)cc(OC)c1OC,-1%,-3,1.7µM*,?,-5,-15%
CCNc1nc(NC(C)C)nc(ON=C(C)C)n1,9%,-1,?,8.3µM*,-6,.
CCNC(=S)NNC(=O)c1cc(Br)cs1,23%,6,-21%,14%,29,25%
SMILES,SARS PLP yeast,CHX counter,Pf growth 96h,Pf growth 48h,Shiga inhibitor,AMA1 RON2 block
O=C(Cn1c2[n+](c3ccc(C(F)(F)F)cc31)CCCCC2)Nc1ccc(Br)cc1,3%,11,10µM*,10µM*,30,10%
CC(C)C1N(C(=O)N2CCOCC2)CCN1S(=O)(=O)c1ccccc1 (stereo not drawn),1%,-1,6%,12%,-4,14%
N/C(=N\c1nc(CSc2ccc(Cl)cc2)cc(=O)[nH]1)Nc1ccccc1C(F)(F)F,0%,-2,?,13µM*,-4,0%
O=C(N=Nc1c(O)[nH]c2ccccc12)c1cccc(S(=O)(=O)Nc2ccccc2Cl)c1,1%,5,-6%,-27%,-9,14%
COc1ccccc1NC(=O)C(=O)c1cn(CC(=O)N2CCCC2)c2ccccc12,1%,22*,23%,39%,37,-12%
COc1cc(OC)c(C(=O)Nc2cccc(C(C)=O)c2)cc1OC,-7%,19*,2%,.,25,2%
Cc1ccc(NC(=O)C2CCCN(C(=O)c3ccc(Cl)cc3)C2)cc1 (stereo not drawn),-1%,48,45%,11%,70*,18%
COc1cc2nc(N3CCN(C(=O)OCc4ccccc4)[C@H](C(=O)NC(C)(C)C)C3)nc(N)c2cc1OC,.,-2,5.2µM*,2.9µM*,-10,-2%
Cc1ccccc1-c1nc(CS(=O)(=O)CC(=O)N2CCOCC2)c(C)o1,6%,4,?,65%,-7,5%
CCC1(c2ccc(F)cc2)NC(=O)N(CC(=O)NCc2ccccc2Cl)C1=O (stereo not drawn),-1%,-5,10%,-2%,-14,-6%
CC1(C(=O)NS(=O)(=O)C2CC2)CCCN(C(=O)/C=C/c2ccccc2)C1 (stereo not drawn),.,.,.,.,.,-5%
CCN(CC)S(=O)(=O)c1ccc2oc(C(=O)NCc3ccc(C)cc3)c(C)c2c1,2%,0,.,9.3µM*,-6,-5%
Cc1ccc(C(=O)N2CCN(c3ccc(F)cc3)CC2)cc1S(=O)(=O)N1CCCCC1,-7%,1,9.3µM*,?,-4,-11%
CC(=O)c1ccc(NC(=S)NC(=O)/C=C/c2ccco2)cc1,5%,27*,-25%,63%,.,10%
COC(=O)C(C)Oc1ccc(-c2nccc(-c3ccc(F)cc3)n2)cc1 (stereo not drawn),-7%,-2,55%,-16%,26,10%

# Source: PubChem (National Center for Advancing Translational Sciences (NCATS))
